# Experimental data reported in PubChem BioAssay AID1259422 (The Scripps Research Institute Molecular Screening Center, 2018).
# The campaign covered roughly 640,000 compounds. About 9,300 (1.5%) were called active. This excerpt belongs to a sample that is enriched for actives. A number with no mark means an inactive call. Rule as the data show it: active = inhibition above about 32%; inactive = the rest.
# Assay: TEAD-YAP interaction inhibition, primary screen, TEAD-YAP interaction inhibitor project, luminescence, HEK-TIYL cells (AID 1259422);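 also: 0% = median of test compound wells and 100% = reference inhibitor wells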
# Conditions: TEAD-Gal4/YAP UAS-luciferase luminescence, at 9.12 µM, stronger effect = higher value
row,SMILES,inhibition
1,C=C1C[C@@H](c2ccccc2)N2CCC[C@H]2[C@H]1C,-6.5%
2,CCCCOc1ccccc1C1C(C#N)=C(N)Oc2c1c(=O)oc1ccccc21 (stereo not given),-0.47%
3,COc1ccc2c(c1)c(C(=O)N1CCN(C)CC1)c(C)n2C,-6.79%
4,N#Cc1ccc(NC(=O)COC(=O)CCC2CCCC2)cc1Cl,0.25%
5,CCOC(=O)C1C2NC(=S)NC1(C)Oc1cc(OC)ccc12 (stereo not given),0.95%
6,CC1=CC(=Cc2sc3ccccc3[n+]2C)C=C(C)O1,85.8% (active)
7,COc1ccc(C=C(C#N)C#N)c(C)c1C,-13.8%
8,O=C(Cc1ccc(F)cc1)N(Cc1ccco1)C1CCN(Cc2ccncc2)CC1,-7.86%
9,C(=N\N1CCCCC1)/c1c[nH]c2ccccc12,4.68%
10,c1ccc2c(CCNC3CC4CCC3C4)c[nH]c2c1 (stereo not given),-1.36%
11,COc1ccc(-n2c(-c3ccccc3)nc3ccccc3c2=O)cc1,1.69%
12,COc1ccc(C(C[N+](=O)[O-])c2c(-c3ccccc3)[nH]c3ccccc23)cc1 (stereo not given),52.6% (active)
13,CCOc1cc2c(cc1C=C(C#N)C#N)OCO2,-1.58%
14,CCOc1ccc(C(Nc2ccccc2)P2(=S)OCC(C)(C)CO2)cc1 (stereo not given),5.04%
15,Cc1cc2c(cc1Br)NC(=O)C2(c1c(O)n(C)c(=O)n(C)c1=O)C(C#N)C#N (stereo not given),-14.6%
16,C[C@@H]1C[C@H]2CC[C@H](O2)[C@H](C)C(=O)O[C@@H](C)C[C@@H]2CC[C@@H](O2)[C@@H](C)C(=O)O[C@H](C)C[C@H]2CC[C@H](O2)[C@H](C)C(=O)O[C@@H](C)C[C@@H]2CC[C@@H](O2)[C@@H](C)C(=O)O1,94.6% (active)
17,COc1cc(/C=C2\C(=O)NC(=O)N(c3ccccc3)C2=O)ccc1O,11.5%
18,Cc1ccc2nc(NC(=O)c3c(O)c4c(n(Cc5ccco5)c3=O)CCCC4)sc2c1,-4.37%

row,SMILES,inhibition
1,O=C(c1ccccc1)c1cc(Cl)ccc1N1C(=O)c2ccccc2C1=O,-3.06%
2,N#C/C(=C\c1cc2c(cc1Cl)OCO2)c1nn(CCO)c(N)c1C#N,-18.8%
3,CCCCCCOc1ccc(C=C2C(=O)NC(=S)NC2=O)cc1,13%
4,CCOC(=O)C1=C(N)Oc2n[nH]c(C)c2C12C(=O)Nc1ccc(Br)cc12 (stereo not given),4.72%
5,Cc1ccc(NC(=O)C2C3c4ccccc4C(c4ccccc43)C2C(=O)O)cc1 (stereo not given),-0.29%
6,Cc1[nH]c2c(F)cccc2c1CCN,1.82%
7,CCCCC[n+]1ccc(-c2cc[n+](CCCCC)cc2)cc1,56.5% (active)
8,C=C(C)CN(CC)C(C)Cc1ccc(OC)c(OC)c1 (stereo not given),-4.32%
9,CC[n+]1c(/C=C/C=C2\N(C)c3ccccc3C2(C)C)n(-c2ccccc2)c2ccc(Cl)cc21,91.8% (active)
10,COc1cc(CN2CCN(C)CC2)ccc1O,4.62%
11,CC(=O)Nc1cc([N+](=O)[O-])ccc1N1CCN(C)CC1,-2.87%
12,CN(C)P(=O)(c1cccc(C(=O)O)c1)N(C)C,-4.89%
13,O=C1CC(=O)N(C2CCCCCC2)C(=O)N1,-0.34%
14,O=C1NC(=S)NC(=O)C1=Cc1ccc(-c2ccccc2)o1,1.36%
15,c1ccc2c(c1)[I+]c1ccccc1-2,60% (active)
16,CCC(=O)C1=C(C)OC(N)=C(C(=O)OC)C12C(=O)Nc1ccccc12 (stereo not given),3.18%
17,CN[C@@H]1C[C@H]2O[C@@](C)([C@@H]1OC)n1c3ccccc3c3c4c(c5c6ccccc6n2c5c31)C(=O)NC4,102% (active)
